Counter-ions that a name gives are not always drawn.
System: MDA-MB-468
Assay: phospho-S6 immunofluorescence (DAPI-normalised), per-plate z-score; higher = higher phospho-S6 signal (less pathway suppression)
Settings: 24 h
Procedure: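 GPCR-targeted compound library (MedChemExpress HY-L006) tested on MDA-MB-468 PTEN-null TNBC cells in 384-well plates at 0.1, 1 or 10 uM, combined with vehicle, GDC0941 450 nM or lapatinib 1 uM, for 24 h. Phospho-S6 (S240/244) immunofluorescence normalised to DAPI and expressed as a per-plate z-score; values are the mean of biological triplicates.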

Structure (SMILES) | phospho-S6 immunofluorescence (z-score) (co-treatment: GDC0941 450 nM) | phospho-S6 immunofluorescence (z-score) (co-treatment: lapatinib 1 uM) | phospho-S6 immunofluorescence (z-score) (co-treatment: vehicle)
CC(C)Cc1ccc([C@@H](C)C(=O)NS(C)(=O)=O)cc1 [Reparixin (L-lysine salt)] (compound 10 µM) | -1.6 | -1.46 | -0.67
C[C@@H](O)[C@@H]1NC(=O)[C@H](CCCCN)NC(=O)[C@@H](Cc2c[nH]c3ccccc23)NC(=O)[C@H](Cc2ccccc2)NC(=O)[C@@H](NC(=O)[C@H](N)Cc2ccccc2)CSSC[C@@H](C(=O)N[C@H](CO)[C@@H](C)O)NC1=O [Octreotide (acetate)] (compound 10 µM) | 0.59 | 1.9 | -0.73
OCC1OC(n2cnc3c(NC4CCCCC4)ncnc32)C(O)C1O (configuration not stated) [N6-Cyclohexyladenosine] (compound 10 µM) | -0.37 | 1.37 | 0.6
CCCCCCn1c(O)c(N=NC(=O)c2ccccc2)c2ccccc21 (compound 10 µM) | -2.97 | -0.75 | 0.59
CCC(=O)NCC[C@@H]1CCc2ccc3c(c21)CCO3 [Ramelteon] (compound 10 µM) | -0.04 | -0.4 | 0.21
CN1CCN(C(=O)c2cc3cc(Cl)ccc3[nH]2)CC1 (compound 10 µM) | 0.27 | -0.96 | 0.18
Clc1cccc(Cl)c1NC1=NCCN1 [Clonidine (hydrochloride)] (compound 10 µM) | 0.37 | 0.75 | 1.03
CN(C)CCSSCCNC(=O)C1CCN(C(=O)CSc2ccc(Cl)cc2)CC1 [6H05 (trifluoroacetate)] (compound 10 µM) | -1.17 | 2.33 | -0.23
COCCc1ccc(OCC(O)CNC(C)C)cc1 (configuration not stated) [Metoprolol (Succinate)] (compound 10 µM) | 0.44 | -0.38 | 1.15

Source: the supplement of paper PMC7411640
